# Assay results published in the supplement of paper PMC6555819.
# Test system: RARb homodimer (NR concentration 270 nM)
# Experiment: PBM binding z-score (relative to random genomic background probes); higher = stronger binding; sequences stand for … in GC…GCGATTGACAGCGTAGAATGAAGG
# In short: (§1)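 Custom Agilent 4×180K protein-binding microarrays carried double-stranded probes. Their 34-nt variable regions held direct-repeat seeds, single-nucleotide variants, half-site ablations and random human genomic background sequences. Arrays were incubated 1 h with ligand-free nuclear receptor dimers in PBS pH 7.4, 2% milk, 0.02% Triton X-100, 1 mM DTT, 0.2 mg/mL BSA and 0.4 mg/ml salmon testes DNA. Antibodies against each partner (one per run) detected binding, and scanned fluorescence was regression-normalized. Binding z-scores use random background probes as reference.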
row,Sequence,PBM binding z-score
1,CCTTACGGGTCACGAGGTTATAGCTCGACGAGCG,3.93
2,ACTTACGGGTCAACGAGGTGATAGCACGCGTATA,2.98
3,CGAACTAGGTCATTGACAGGTCAGTGAATAGTAA,4.18
4,GGAACGAGGGCATTGGAGTTGATAGCATGGCGAT,1.04
5,TCTATTAATTGAAGGGCAACCGACGAGTCCGTTT,1.05
6,TTTATTAGTTGATTAGGGCAACCGAAACAGCGGA,0.918
7,CGAACGAGGTCAAGGACAGTGAATCTCCGCACGC,4.19
8,GCTCGGAGGACAAGGTTAGAGCTTTGTCCGTAGA,0.733
9,CCTACTGGGCCAGTCAGAGGTCATTGATCATATG,3.65
10,CTCAAAAGGTCGGTTGAGGTGAGTATACGGATAA,2.58
11,AGTCAAAGTTCAGGATGAGGTAACGTAAAGCACG,3.38
12,ATCTCTAGCTAAAGATAGTTCAGTGAATGCAAAT,0.481
13,CAAACTAGGTCAAAGGTCACAGTCGAGCCAACCA,5.31
14,ATATGTAGGTTACATCCGGGTTATTCAGGCTATG,1.32
15,ATATGTAGGTTAGCTGGGGTCATTTAGACTAGGC,3.75
16,CCAGACATGTGAGAAGGTAACTCAGCCTCGATTA,0.158
17,TCTCGGACGACACGAAAGGTCAGAGCTCGACATC,4.33
18,CGTCCAAGGTCAAAGCTCAGTGAAGAGATGACGG,3.72
19,ATCTCTAGGTAAAAGTTAAGTGAATCCCGAGGAT,-0.425
20,TCTAGATGGTCAAAGGTCACACACTCGAAATGCG,4.98

row,Sequence,PBM binding z-score
1,GGAACGAGGGCATTCGAGTTGTTAGCATGGCGAT,0.647
2,CCTTACGGGTCAAAGTTATAGCACGGGTGGTACG,2.72
3,GCATATAGCTAATACAAGGTGAAAGTCCGATTGT,0.396
4,CCTCGGAGGACAGGAGGTCAGAGCTGTCCGCTTT,3.17
5,AATACATGGTCATCGTAGGCCAGAGTACGCACAG,0.899
6,CCTACTGGGCCAGCAGGTCATTGATATCAACGTT,2.26
7,GCTAGCAGGTCATTTGGGTCACTCAATGACGGGC,3.52
8,CCGAGTAGGTTAGGGGGCATTCAGGCAACGGTGA,2.12
9,CAAACTAGGTCAAGGTGAAAGTCGGTTTGTGCCA,3.45
10,ATCTGTAGGTTAGCTGGGGTCATTCAGACTAGGC,3.81
11,ATATGTAGATTAGCTGGGGTCATTCAGACTAGGC,3.49
12,ACAGACAGGTGATGAAGGAAACTCAGGCTATCAT,0.24
13,CAAACTAGGTCACCGGAAGGTCTAAGTCCGCATG,4.28
14,CTAACTAGGTCAGAACAGGACAGTGAAGGATGAT,2.03
15,TCTAGCAGGCCAGAGTGTCACTCAAGAGGTACGG,0.119
16,ATCTCTAGGTAAGACGCAGTTCAGTGAAGAACGC,0.117
17,TCATACAGGTAAAGGTGAAAGTCGAACGATATGA,1.73
18,ACTATTAGTTGATTTAGGGCAACCGATACGACGC,0.736
19,TCATATAGGTAAAAGGTGAAACTCGGTGTGGTAA,2.15
20,AATACAGGGTCACTAGTCCAGAGTAGGTACGAAT,3.23

# Test system: RARg:RXRa (NR concentration 270 nM, RXRa partner concentration 90 nM)
# Experiment: as above
# In short: as §1
row,Sequence,PBM binding z-score
1,CCTTACGGGTCACGAGGTTATAGCTCGACGAGCG,6.04
2,ACTTACGGGTCAACGAGGTGATAGCACGCGTATA,5.26
3,CGAACTAGGTCATTGACAGGTCAGTGAATAGTAA,6.77
4,GGAACGAGGGCATTGGAGTTGATAGCATGGCGAT,1.13
5,TCTATTAATTGAAGGGCAACCGACGAGTCCGTTT,0.656
6,TTTATTAGTTGATTAGGGCAACCGAAACAGCGGA,0.811
7,CGAACGAGGTCAAGGACAGTGAATCTCCGCACGC,6.33
8,GCTCGGAGGACAAGGTTAGAGCTTTGTCCGTAGA,0.376
9,CCTACTGGGCCAGTCAGAGGTCATTGATCATATG,3.94
10,CTCAAAAGGTCGGTTGAGGTGAGTATACGGATAA,2.78
11,AGTCAAAGTTCAGGATGAGGTAACGTAAAGCACG,4.78
12,ATCTCTAGCTAAAGATAGTTCAGTGAATGCAAAT,0.461
13,CAAACTAGGTCAAAGGTCACAGTCGAGCCAACCA,8.75
14,ATATGTAGGTTACATCCGGGTTATTCAGGCTATG,1.65
15,ATATGTAGGTTAGCTGGGGTCATTTAGACTAGGC,3.88
16,CCAGACATGTGAGAAGGTAACTCAGCCTCGATTA,-0.0792
17,TCTCGGACGACACGAAAGGTCAGAGCTCGACATC,4.43
18,CGTCCAAGGTCAAAGCTCAGTGAAGAGATGACGG,5.9
19,ATCTCTAGGTAAAAGTTAAGTGAATCCCGAGGAT,0.121
20,TCTAGATGGTCAAAGGTCACACACTCGAAATGCG,7.31

row,Sequence,PBM binding z-score
1,GGAACGAGGGCATTCGAGTTGTTAGCATGGCGAT,0.902
2,CCTTACGGGTCAAAGTTATAGCACGGGTGGTACG,4.74
3,GCATATAGCTAATACAAGGTGAAAGTCCGATTGT,0.366
4,CCTCGGAGGACAGGAGGTCAGAGCTGTCCGCTTT,3.42
5,AATACATGGTCATCGTAGGCCAGAGTACGCACAG,0.696
6,CCTACTGGGCCAGCAGGTCATTGATATCAACGTT,2.03
7,GCTAGCAGGTCATTTGGGTCACTCAATGACGGGC,4.5
8,CCGAGTAGGTTAGGGGGCATTCAGGCAACGGTGA,2.21
9,CAAACTAGGTCAAGGTGAAAGTCGGTTTGTGCCA,3.81
10,ATCTGTAGGTTAGCTGGGGTCATTCAGACTAGGC,4.01
11,ATATGTAGATTAGCTGGGGTCATTCAGACTAGGC,3.43
12,ACAGACAGGTGATGAAGGAAACTCAGGCTATCAT,0.168
13,CAAACTAGGTCACCGGAAGGTCTAAGTCCGCATG,5.48
14,CTAACTAGGTCAGAACAGGACAGTGAAGGATGAT,1.85
15,TCTAGCAGGCCAGAGTGTCACTCAAGAGGTACGG,0.145
16,ATCTCTAGGTAAGACGCAGTTCAGTGAAGAACGC,0.165
17,TCATACAGGTAAAGGTGAAAGTCGAACGATATGA,1.78
18,ACTATTAGTTGATTTAGGGCAACCGATACGACGC,0.306
19,TCATATAGGTAAAAGGTGAAACTCGGTGTGGTAA,2.48
20,AATACAGGGTCACTAGTCCAGAGTAGGTACGAAT,4.5
